In experiment [1] the target is T1, Tyrosine-protein kinase ITK/TSK (Homo sapiens) (UniProt Q08881).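 Further: values are mean percent inhibition of ITK from the GSK PKIS screen.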
T1 sequence (whole entry): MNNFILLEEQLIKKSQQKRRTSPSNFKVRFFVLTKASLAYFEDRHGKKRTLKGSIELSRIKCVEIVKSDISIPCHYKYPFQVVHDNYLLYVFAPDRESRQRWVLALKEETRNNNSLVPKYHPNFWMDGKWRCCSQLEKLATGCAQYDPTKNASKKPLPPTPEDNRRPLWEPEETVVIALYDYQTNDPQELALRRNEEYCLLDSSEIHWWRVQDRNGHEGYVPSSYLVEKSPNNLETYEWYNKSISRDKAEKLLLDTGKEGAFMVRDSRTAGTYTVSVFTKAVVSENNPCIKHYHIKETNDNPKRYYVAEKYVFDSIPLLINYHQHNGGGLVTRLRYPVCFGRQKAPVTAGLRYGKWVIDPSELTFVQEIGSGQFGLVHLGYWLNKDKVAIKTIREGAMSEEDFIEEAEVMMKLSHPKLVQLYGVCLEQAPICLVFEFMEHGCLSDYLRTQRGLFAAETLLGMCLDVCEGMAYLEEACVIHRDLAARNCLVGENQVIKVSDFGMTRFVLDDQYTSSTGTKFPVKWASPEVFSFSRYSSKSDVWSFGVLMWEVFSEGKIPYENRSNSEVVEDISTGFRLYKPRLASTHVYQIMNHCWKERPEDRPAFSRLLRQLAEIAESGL
To be noted: at 1 µM.

Experiment [2] addresses Tyrosine-protein kinase JAK1 (Homo sapiens) (UniProt P23458). To be noted: at 0.1 µM.
Experiment [3] shares this target. As to conditions: at 1 µM.
Experiment [4] addresses Tyrosine-protein kinase JAK2 (Homo sapiens) (UniProt O60674). As to conditions: at 0.1 µM.
The target is the same in experiment [5]. As to conditions: at 1 µM.
The target in experiment [6] is T2, Tyrosine-protein kinase JAK3 (Homo sapiens) (UniProt P52333).
T2 sequence (whole entry): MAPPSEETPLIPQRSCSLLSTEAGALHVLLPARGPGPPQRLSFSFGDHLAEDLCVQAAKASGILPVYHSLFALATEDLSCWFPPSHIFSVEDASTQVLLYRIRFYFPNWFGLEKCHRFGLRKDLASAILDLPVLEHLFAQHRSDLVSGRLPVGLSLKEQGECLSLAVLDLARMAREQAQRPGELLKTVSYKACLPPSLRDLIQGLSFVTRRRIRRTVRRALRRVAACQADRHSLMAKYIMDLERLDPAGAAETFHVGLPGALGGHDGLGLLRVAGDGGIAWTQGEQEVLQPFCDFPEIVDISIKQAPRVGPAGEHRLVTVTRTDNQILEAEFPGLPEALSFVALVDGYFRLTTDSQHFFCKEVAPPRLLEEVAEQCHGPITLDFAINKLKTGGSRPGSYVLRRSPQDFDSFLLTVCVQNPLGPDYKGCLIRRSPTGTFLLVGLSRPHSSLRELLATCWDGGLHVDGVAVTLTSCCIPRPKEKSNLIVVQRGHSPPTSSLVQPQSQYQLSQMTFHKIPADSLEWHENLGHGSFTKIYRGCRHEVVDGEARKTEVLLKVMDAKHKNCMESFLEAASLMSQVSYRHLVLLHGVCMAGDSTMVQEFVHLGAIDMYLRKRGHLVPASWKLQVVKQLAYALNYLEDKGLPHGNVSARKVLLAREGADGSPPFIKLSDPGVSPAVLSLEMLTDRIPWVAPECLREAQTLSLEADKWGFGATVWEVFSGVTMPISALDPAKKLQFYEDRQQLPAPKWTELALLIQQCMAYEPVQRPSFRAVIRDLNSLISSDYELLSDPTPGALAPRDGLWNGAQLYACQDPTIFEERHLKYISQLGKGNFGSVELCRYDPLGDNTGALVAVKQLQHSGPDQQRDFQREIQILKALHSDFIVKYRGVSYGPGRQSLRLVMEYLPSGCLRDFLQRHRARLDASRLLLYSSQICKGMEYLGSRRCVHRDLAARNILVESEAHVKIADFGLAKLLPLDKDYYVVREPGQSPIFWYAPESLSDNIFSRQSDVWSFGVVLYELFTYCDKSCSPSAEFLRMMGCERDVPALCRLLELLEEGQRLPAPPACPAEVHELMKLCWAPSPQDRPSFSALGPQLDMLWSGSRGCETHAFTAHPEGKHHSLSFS
To be noted: at 0.1 µM.

The target in experiment [7] is T2, Tyrosine-protein kinase JAK3 (Homo sapiens). As to conditions: at 1 µM.
The target of experiment [8] is Vascular endothelial growth factor receptor 2 (Homo sapiens) (UniProt P35968). To be noted: at 0.1 µM.
Chain of Vascular endothelial growth factor receptor 2 (Homo sapiens) (P35968 whole entry): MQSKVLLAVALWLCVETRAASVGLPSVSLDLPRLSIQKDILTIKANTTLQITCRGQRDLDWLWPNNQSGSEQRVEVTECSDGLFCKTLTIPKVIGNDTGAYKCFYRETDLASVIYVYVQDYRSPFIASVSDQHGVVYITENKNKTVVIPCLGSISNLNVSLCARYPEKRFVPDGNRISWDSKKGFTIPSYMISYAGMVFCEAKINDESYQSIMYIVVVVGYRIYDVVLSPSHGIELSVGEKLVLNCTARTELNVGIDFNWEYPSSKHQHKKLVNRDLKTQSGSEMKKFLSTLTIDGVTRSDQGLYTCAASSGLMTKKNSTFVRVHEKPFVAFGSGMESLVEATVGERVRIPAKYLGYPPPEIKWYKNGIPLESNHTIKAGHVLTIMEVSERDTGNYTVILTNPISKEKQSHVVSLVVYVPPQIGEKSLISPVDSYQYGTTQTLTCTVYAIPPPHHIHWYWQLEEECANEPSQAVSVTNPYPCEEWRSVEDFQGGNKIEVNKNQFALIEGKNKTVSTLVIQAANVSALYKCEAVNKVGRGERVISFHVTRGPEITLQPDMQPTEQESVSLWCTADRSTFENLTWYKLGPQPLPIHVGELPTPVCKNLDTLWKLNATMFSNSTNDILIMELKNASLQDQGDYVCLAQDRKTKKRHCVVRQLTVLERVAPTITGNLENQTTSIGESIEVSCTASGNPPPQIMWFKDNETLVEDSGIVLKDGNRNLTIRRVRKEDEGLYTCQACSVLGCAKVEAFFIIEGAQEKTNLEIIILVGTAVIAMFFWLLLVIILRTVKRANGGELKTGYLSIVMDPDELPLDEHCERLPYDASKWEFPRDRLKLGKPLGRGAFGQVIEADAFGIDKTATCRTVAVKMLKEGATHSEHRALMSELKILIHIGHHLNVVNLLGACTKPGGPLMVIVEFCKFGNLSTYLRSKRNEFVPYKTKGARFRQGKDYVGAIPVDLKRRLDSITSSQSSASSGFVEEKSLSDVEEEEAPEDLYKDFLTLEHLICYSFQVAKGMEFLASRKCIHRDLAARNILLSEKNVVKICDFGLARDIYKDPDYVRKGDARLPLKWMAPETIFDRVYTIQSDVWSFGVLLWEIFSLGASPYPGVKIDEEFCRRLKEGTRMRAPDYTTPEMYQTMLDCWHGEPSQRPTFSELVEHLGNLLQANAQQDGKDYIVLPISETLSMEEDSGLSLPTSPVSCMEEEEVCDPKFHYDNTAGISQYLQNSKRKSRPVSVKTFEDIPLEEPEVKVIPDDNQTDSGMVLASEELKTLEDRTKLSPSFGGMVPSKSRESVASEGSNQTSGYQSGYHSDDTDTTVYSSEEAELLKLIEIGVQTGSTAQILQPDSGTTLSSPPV
For experiment [9] the target is unchanged. As to conditions: at 1 µM.
For experiment [10], the target named is Mast/stem cell growth factor receptor Kit (Homo sapiens) (UniProt P10721). As to conditions: at 0.1 µM.
Chain of Mast/stem cell growth factor receptor Kit (Homo sapiens) (P10721 whole entry): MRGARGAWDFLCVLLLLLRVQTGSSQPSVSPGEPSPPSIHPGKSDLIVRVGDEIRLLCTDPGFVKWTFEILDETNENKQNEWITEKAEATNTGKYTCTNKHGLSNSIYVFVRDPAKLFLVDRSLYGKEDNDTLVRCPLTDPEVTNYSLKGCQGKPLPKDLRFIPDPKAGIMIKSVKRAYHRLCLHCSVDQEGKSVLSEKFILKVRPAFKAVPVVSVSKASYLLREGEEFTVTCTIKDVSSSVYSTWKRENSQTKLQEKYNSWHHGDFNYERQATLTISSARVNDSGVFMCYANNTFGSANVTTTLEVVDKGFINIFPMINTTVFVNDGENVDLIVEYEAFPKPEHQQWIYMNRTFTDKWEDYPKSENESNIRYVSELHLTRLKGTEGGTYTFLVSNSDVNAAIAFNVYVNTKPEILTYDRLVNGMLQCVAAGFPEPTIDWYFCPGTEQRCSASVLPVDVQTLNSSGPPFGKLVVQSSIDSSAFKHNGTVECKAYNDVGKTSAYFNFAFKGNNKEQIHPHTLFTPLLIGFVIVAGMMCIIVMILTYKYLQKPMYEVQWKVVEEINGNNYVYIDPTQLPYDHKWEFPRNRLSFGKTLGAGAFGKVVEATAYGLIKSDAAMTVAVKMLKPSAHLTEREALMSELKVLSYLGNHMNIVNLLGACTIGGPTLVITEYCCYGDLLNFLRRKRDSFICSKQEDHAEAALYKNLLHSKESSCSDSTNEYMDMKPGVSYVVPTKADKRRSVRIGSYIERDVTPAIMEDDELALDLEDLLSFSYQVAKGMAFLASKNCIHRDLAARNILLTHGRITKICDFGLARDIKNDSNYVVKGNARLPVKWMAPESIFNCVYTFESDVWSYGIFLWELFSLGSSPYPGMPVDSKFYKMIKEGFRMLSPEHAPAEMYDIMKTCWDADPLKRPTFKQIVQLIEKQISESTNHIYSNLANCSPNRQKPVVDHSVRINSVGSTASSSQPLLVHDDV
For experiment [11] the target is unchanged. To be noted: at 1 µM.
For experiment [12], the system named is Mast/stem cell growth factor receptor Kit (Homo sapiens), P10721 [D816V]. As to conditions: at 0.1 µM.
Chain of Mast/stem cell growth factor receptor Kit (Homo sapiens), P10721 [D816V] (P10721 whole entry D816V): as the sequence (P10721 whole entry) above, with D816V counted along it
Experiment [13] has the same test system. As to conditions: at 1 µM.
Experiment [14] has as its system Mast/stem cell growth factor receptor Kit (Homo sapiens), P10721 [T670I]. As to conditions: at 0.1 µM.
Experiment [15] shares this test system. As to conditions: at 1 µM.
The subject of experiment [16] is Mast/stem cell growth factor receptor Kit (Homo sapiens), P10721 [V560G]. To be noted: at 0.1 µM.
Experiment [17] shares this test system. To be noted: at 1 µM.
In experiment [18] the target is Tyrosine-protein kinase Lck (Homo sapiens) (UniProt P06239). As to conditions: at 0.1 µM.
Chain of Tyrosine-protein kinase Lck (Homo sapiens) (P06239 2-509 limits assumed): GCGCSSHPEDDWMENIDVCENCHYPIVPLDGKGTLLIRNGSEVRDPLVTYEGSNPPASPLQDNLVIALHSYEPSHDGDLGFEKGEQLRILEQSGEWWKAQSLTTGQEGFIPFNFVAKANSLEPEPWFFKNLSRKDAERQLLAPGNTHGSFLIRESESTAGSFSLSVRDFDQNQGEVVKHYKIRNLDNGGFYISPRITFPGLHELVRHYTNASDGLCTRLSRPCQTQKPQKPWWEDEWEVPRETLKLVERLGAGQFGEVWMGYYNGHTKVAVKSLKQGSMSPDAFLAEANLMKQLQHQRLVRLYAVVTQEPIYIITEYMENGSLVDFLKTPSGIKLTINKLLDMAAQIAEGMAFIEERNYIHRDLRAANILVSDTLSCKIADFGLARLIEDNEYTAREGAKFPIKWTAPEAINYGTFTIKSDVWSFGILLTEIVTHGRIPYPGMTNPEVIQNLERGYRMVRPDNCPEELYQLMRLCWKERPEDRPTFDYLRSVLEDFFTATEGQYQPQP
Experiment [19] has the same target. As to conditions: at 1 µM.
For experiment [20], the target named is Leukocyte tyrosine kinase receptor (Homo sapiens) (UniProt P29376). As to conditions: at 0.1 µM.
Chain of Leukocyte tyrosine kinase receptor (Homo sapiens) (P29376 whole entry): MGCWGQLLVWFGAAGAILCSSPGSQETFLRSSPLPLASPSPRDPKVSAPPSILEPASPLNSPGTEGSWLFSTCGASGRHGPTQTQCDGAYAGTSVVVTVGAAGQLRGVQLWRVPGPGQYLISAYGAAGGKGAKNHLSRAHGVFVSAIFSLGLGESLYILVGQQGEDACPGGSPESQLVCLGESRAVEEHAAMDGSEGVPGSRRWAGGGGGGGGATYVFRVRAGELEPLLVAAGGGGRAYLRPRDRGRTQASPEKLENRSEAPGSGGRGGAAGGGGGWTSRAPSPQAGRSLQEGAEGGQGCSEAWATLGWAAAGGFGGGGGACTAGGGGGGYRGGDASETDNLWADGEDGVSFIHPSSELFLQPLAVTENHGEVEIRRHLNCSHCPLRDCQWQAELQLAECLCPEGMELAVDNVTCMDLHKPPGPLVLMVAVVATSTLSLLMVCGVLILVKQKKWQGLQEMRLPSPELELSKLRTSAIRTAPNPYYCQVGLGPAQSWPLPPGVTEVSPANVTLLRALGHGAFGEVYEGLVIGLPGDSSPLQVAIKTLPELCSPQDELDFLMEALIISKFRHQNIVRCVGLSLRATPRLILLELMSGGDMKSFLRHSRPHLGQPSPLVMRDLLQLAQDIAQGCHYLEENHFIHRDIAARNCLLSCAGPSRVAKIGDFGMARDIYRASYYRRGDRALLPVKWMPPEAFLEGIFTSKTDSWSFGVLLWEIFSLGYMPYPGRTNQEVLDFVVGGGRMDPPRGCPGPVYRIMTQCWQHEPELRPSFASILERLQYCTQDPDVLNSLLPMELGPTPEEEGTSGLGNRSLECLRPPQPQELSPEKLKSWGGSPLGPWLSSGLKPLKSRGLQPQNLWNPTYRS

Chain of Tyrosine-protein kinase JAK1 (Homo sapiens) (P23458 whole entry): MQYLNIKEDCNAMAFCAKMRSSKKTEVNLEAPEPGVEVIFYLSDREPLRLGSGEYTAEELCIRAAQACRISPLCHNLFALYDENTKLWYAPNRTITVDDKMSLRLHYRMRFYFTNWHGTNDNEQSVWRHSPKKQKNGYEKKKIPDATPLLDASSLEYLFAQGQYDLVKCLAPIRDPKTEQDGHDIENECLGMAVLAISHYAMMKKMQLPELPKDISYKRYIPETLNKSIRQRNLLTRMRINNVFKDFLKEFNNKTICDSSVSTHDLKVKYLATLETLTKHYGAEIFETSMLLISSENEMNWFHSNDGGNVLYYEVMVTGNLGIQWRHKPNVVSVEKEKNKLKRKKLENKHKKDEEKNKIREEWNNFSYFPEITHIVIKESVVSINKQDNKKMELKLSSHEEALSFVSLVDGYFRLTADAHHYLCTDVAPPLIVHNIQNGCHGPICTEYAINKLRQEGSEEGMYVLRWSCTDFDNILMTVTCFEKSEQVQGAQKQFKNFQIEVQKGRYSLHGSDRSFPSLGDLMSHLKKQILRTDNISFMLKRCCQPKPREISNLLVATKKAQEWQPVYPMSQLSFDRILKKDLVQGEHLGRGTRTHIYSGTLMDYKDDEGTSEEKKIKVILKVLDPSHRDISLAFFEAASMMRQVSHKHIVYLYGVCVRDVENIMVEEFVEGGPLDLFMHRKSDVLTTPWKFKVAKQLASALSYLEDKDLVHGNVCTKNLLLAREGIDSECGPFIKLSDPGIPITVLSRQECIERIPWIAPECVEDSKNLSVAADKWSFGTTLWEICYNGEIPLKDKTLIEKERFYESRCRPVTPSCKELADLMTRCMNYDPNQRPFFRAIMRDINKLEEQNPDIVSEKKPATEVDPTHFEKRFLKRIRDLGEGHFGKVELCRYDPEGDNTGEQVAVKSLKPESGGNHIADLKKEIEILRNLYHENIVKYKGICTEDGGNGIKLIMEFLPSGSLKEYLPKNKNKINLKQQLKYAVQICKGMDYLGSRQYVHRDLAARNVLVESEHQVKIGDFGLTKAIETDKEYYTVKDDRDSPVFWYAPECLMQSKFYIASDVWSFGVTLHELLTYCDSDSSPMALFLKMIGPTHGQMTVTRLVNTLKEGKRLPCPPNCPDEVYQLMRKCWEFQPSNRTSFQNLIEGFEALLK
Chain of Mast/stem cell growth factor receptor Kit (Homo sapiens), P10721 [V560G] (P10721 whole entry V560G): as the sequence (P10721 whole entry) above, with V560G counted along it
Chain of Mast/stem cell growth factor receptor Kit (Homo sapiens), P10721 [T670I] (P10721 whole entry T670I): as the sequence (P10721 whole entry) above, with T670I counted along it

With `CCCN1CCCC(c2ccc(Nc3nc(Nc4cc(F)ccc4C(N)=O)c4cc[nH]c4n3)c(OC)c2)C1` (stereo not given), the inhibition in [1] was 6%; in experiment [2] it was -0.47%; in experiment [3], -0.81%; in experiment [4] it was 1.82%; in [5], 2.51%; in [6], -1.48%. Besides, the inhibition in experiment [7] was -3.27%; in [8], 7.45%; in [9] it was 16.6%; in [10] it was 8.98%; in experiment [11], 13.1%; in experiment [12] it was 4.45%. The inhibition in [13] is 4.83%; in [14] it was 2.47%; in experiment [15], 3.44%; in experiment [16], -0.05%; in experiment [17], -0.43%; in experiment [18], 1.09%. The figures for the inhibition in experiment [19] and in experiment [20] were 6.22% and 95%, respectively.

Turning to `CCn1c(-c2nonc2N)nc2c(C#CC(C)(C)O)nc(OCCNC)cc21`, the inhibition is 0.12% in [1]; 1.27% in experiment [2]; 2.83% in experiment [3]; 2.5% in [4]; 3.3% in experiment [5]; -2.54% in experiment [6]. The inhibition was -0.89% in [7]; 16.2% in experiment [8]; 64.8% in experiment [9]; 4.99% in [10]; 6.66% in experiment [11]; 4.65% in [12]. The inhibition is 3.95% in experiment [13]; 0.61% in [14]; 3.65% in experiment [15]; -4.02% in experiment [16]; 4.6% in [17]; 2.55% in experiment [18]. Moreover, the inhibition in [19] was found to be 2.44%; in [20] it was 5.09%.

For `C[C@@H](Oc1cc(-n2cnc3ccc(OCC4CCN(C)CC4)cc32)sc1C(N)=O)c1ccccc1C(F)(F)F`, the inhibition in experiment [1] is 0.89%; in experiment [2], -1.08%; in experiment [3], -2.39%; in [4], -0.93%; in [5], 2.51%; in experiment [6] it was -0.8%. Moreover, the inhibition was 30.1% in experiment [7]; 2.65% in experiment [8]; 34.4% in [9]; -0.76% in experiment [10]; 0.09% in experiment [11]; -2% in [12]. The inhibition was -1.63% in experiment [13]; -0.04% in experiment [14]; 0.36% in [15]; 2.2% in experiment [16]; 4.85% in experiment [17]; 5.2% in [18]. In addition, the inhibition is 33.8% in experiment [19] and -0.86% in experiment [20].

With `C[C@@H](Oc1cc(-n2cnc3ccc(OC[C@@H](O)CO)cc32)sc1C(N)=O)c1ccccc1Cl`, the inhibition in experiment [1] was 0.81%; in [2], -2.88%; in experiment [3] it was 0.21%; in experiment [4], -0.63%; in experiment [5], 0.06%; in experiment [6], -0.17%. The inhibition was 19.7% in experiment [7]; 1.39% in [8]; 22.2% in experiment [9]; -0.46% in [10]; 4.68% in experiment [11]; -3.17% in experiment [12]. Also, the inhibition in experiment [13] was 1.58%; in experiment [14] it was -1.2%; in experiment [15], 0.87%; in [16] it was 3.36%; in [17] it was 2.13%; in experiment [18], 1.2%. In addition, the inhibition in experiment [19] was 6.12%; in [20], -0.43%.

Regarding `NS(=O)(=O)c1ccc(N/N=C2\C(=O)Nc3ccc(Cl)cc32)cc1`, the inhibition in experiment [1] was 4.1%; in [2], 4.77%; in experiment [3], 11.7%; in [4], 1.28%; in experiment [5], 1.55%; in [6], -2.01%. The inhibition in [7] is 1.21%; in experiment [8], 1.7%; in experiment [9], 16.9%; in experiment [10], 41.3%; in experiment [11], 89.8%; in [12] it was 1.33%. Moreover, the inhibition is 3.24% in experiment [13]; 5.37% in experiment [14]; 41.2% in experiment [15]; 2.89% in experiment [16]; 30.3% in experiment [17]; 1.35% in experiment [18]. Further, the inhibition is 3.7% in experiment [19] and 3.2% in experiment [20].

`CCn1c(-c2nonc2N)nc2ccc(F)cc21`: the inhibition in experiment [1] is 1.52%; in [2], 5.5%; in [3] it was 10.5%; in experiment [4], 1.07%; in experiment [5], 1.29%; in [6], -1.62%. Besides, the inhibition is -1.23% in experiment [7]; 5.19% in [8]; 6.9% in [9]; 5.81% in experiment [10]; 6.81% in experiment [11]; 6.28% in experiment [12]. Besides, the inhibition is 3.76% in [13]; 3.59% in experiment [14]; 6.26% in experiment [15]; -1.12% in [16]; -0.91% in experiment [17]; 2.91% in experiment [18]. In addition, the figures for the inhibition in [19] and in experiment [20] were 2.85% and 3.51%, respectively.

One may read the inhibition as the drop in the measured response relative to a control, in per cent.

These data come from ChEMBL document CHEMBL1961873, “Compounds: GSK PKIS; Assays: Nanosyn kinase panel” (2012).
